From PubChem BioAssay (NCATS)
Inconclusive results are not listed. Calls of active or inactive are those of the source. Calls follow the shape of the dose curve; as a rule, active = well fitted curve in the direction sought with a large enough effect; inconclusive = small, poorly fitted or top-dose-only effect, or another doubt; inactive = no such curve, though single readings can be large; an effect the other way counts as inactive or inconclusive.

Legend:
[1] = Cell Viability - H-4-II-E (AID 543);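 also: cells exposed to compound for 40 hours; % is scaled to controls: 0 for no effect and ±100 for the full control effect; nearly all actives have a fitted effect of over 35% in size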
Procedure, shortened: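 Rat hepatoma H-4-II-E cells, 1500 per well, treated 40 h at 37 °C in complete medium. Cellular ATP read by CellTiter-Glo luminescence; AC50 from Hill fits of concentration-response.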

[2] = Cell Viability - SH-SY5Y (AID 544); conditions: SH-SY5Y neuroblastoma cell viability; viability change, negative = cytotoxic: at 92.2 µM (top of the series);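 also: cells exposed to compound for 40 hours; nearly all actives have a fitted effect of over 55% in size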
Procedure, shortened: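 SH-SY5Y human neuroblastoma cells (1500/well) incubated 5 h, then compound-treated 40 h at 37 °C in complete medium. Viability read as intracellular ATP by CellTiter-Glo luminescence after 20 min; AC50 from Hill-equation fits of qHTS concentration-response.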

[3] = Cell Viability - Renal Proximal Tubule (AID 545);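 also: cells exposed to compound for 40 hours; nearly all actives have a fitted effect of over 40% in size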
Procedure, shortened: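 Primary rat renal proximal tubule cells (1000/well) were treated with compounds for 40 hr at 37 °C in complete medium. Intracellular ATP was measured by CellTiter-Glo luminescence, and AC50 values came from Hill-equation fits of concentration-response data.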

[4] = Cell Viability - Mesenchymal (AID 546);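 also: cells exposed to compound for 40 hours before reading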
Procedure, shortened: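 Normal human renal glomerulus-derived kidney mesenchymal cells, 1000 per well in complete medium, were treated with compounds for 40 hr at 37 °C. Viability was read as intracellular ATP by CellTiter-Glo luminescence; AC50 values came from Hill-equation fits of qHTS concentration-response data.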

[5] = Cellular Toxicity (caspase-3) HepG2 (AID 654);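 also: cells exposed to compound for 16 hours before reading; 0% = DMSO alone and 100% = caspase signal from 100 µM tamoxifen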
Procedure, shortened: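 HepG2 cells (1500/well) were treated 16 h at 37 °C in complete medium, then caspase 3/7 activity was read by Caspase-Glo luminescence. Data were normalized to DMSO and 100 uM tamoxifen; AC50 came from Hill-equation fits of qHTS concentration-response.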

[6] = Cellular Toxicity (caspase-3) Jurkat (AID 655); conditions: Jurkat caspase-3 activation, luminescence; caspase-3 activation: at 92.2 µM (top of the series), DMSO = 0%, tamoxifen = 100%;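 also: cells exposed to compound for 16 h at 37 °C before reading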
Procedure, shortened: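 Jurkat cells (5000/well) in complete medium were treated with compounds for 16 hr at 37 °C, then Caspase-Glo 3/7 luminescence was read after 20 min at room temperature. Data normalized to DMSO (basal) and 100 uM tamoxifen (100%); AC50 from Hill fit.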

[7] = Cellular Toxicity (caspase-3) HUV-EC-C (AID 656)
Procedure, shortened: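 HUV-EC-C endothelial cells, 1000/well, were pre-incubated 5 hr at 37°C, then exposed to compounds for 16 hr at 37°C. Caspase-Glo 3/7 luminescence was read after 20 min at room temperature. AC50 came from Hill fits, normalized to DMSO and 100 uM tamoxifen.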

[8] = Cellular Toxicity (caspase-3) SHSY5Y (AID 657)
Procedure, shortened: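 SH-SY5Y human neuroblastoma cells (1500/well) were treated with compounds for 16 h at 37 °C, then Caspase-Glo 3/7 luminescence was read after 1 h at room temperature. Data normalized to DMSO and 10 uM staurosporine; AC50 from Hill fits.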

[9] = Cellular Toxicity (caspase-3) BJ (AID 658);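 also: 0% = DMSO basal and 100% = 10 µM staurosporine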
Procedure, shortened: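 Luminescent aminoluciferin-substrate cleavage reports caspase 3/7 activity in normal human BJ fibroblasts after 16 hr compound exposure at 37 °C. Normalized to DMSO (basal) and 10 uM staurosporine (100%); AC50 from Hill fit of concentration-response.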

[10] = Cellular Toxicity (caspase-3) MRC-5 (AID 659);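 also: 0% = DMSO basal and 100% = 10 µM staurosporine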
Procedure, shortened: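 Luminescence from caspase-cleaved aminoluciferin substrate (Caspase-Glo 3/7, 1 hr RT) reports caspase 3/7 activity in MRC-5 lung fibroblasts after 16 hr compound exposure. Normalized to DMSO basal and 10 uM staurosporine as 100%; AC50 from Hill fits.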

[11] = Cellular Toxicity (caspase-3) Mesangial (AID 660); conditions: mesangial cells, normalized: DMSO 0%, 100 µM tamoxifen 100%; at 91.7 µM (top of the series);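 also: cells exposed to compound for 16 h before the caspase read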
Procedure, shortened: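 Human renal glomerular mesangial cells, 1000/well, 5 h at 37 C before 16 h compound treatment. Caspase-Glo 3/7 luminescence after 20 min; normalized to DMSO and 100 uM tamoxifen, AC50 from Hill fit.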

[12] = Cellular Toxicity (caspase-3) SK-N-SH (AID 661);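 also: 0% = DMSO basal and 100% = 10 µM staurosporine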
Procedure, shortened: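 Human SK-N-SH neuroblastoma cells, 1500/well, were exposed to compounds for 16 hours at 37 °C. Caspase-Glo 3/7 luminescence was normalized to DMSO (basal) and 10 uM staurosporine (100%), and AC50 came from a Hill fit.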

[13] = Cellular Toxicity (caspase-3) H-4-II-E (AID 663); conditions: H-4-II-E rat hepatoma, scaled: DMSO 0%, 100 µM tamoxifen 100%; at 92.2 µM (top of the series);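 also: cells exposed to compound for 16 hr before readout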
Procedure, shortened: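 Luminescence from caspase-cleaved aminoluciferin substrate, read 20 min after reagent addition, reports caspase 3/7 activation in rat H-4-II-E cells after 16 hr compound exposure. Normalized to DMSO (basal) and 100 uM tamoxifen (100%); AC50 from Hill fits.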

[14] = Cellular Toxicity (caspase-3) Hek293 (AID 664); conditions: HEK293 caspase-3 activation, DMSO = 0%, 100 µM tamoxifen = 100%; at 92.2 µM (top of the series);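 also: cells exposed to compound for 16 h at 37 °C before readout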
Procedure, shortened: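 HEK293 cells in complete medium treated 16 h at 37 °C, then Caspase-Glo 3/7 luminescence read after 20 min at room temperature. Normalized to DMSO and 100 uM tamoxifen; AC50 from Hill fit of concentration-response.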

[15] = Cellular Toxicity (caspase-3) N2a (AID 665);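 also: compound exposure lasted 16 h at 37 °C before readout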
Procedure, shortened: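 Mouse N2a neuroblastoma cells, 1500 per well, treated 16 h at 37 °C in complete medium; caspase-3/7 activity by Caspase-Glo luminescence after 1 h. Normalized to DMSO and 10 uM staurosporine; AC50 from Hill fits.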

[16] = Cellular Toxicity (caspase-3) NIH 3T3 (AID 666);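 also: 0% = DMSO basal and 100% = 100 µM tamoxifen stimulation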
Procedure, shortened: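 Mouse NIH 3T3 fibroblasts (1000/well) treated 16 h at 37 C; caspase-3/7 activity measured by Caspase-Glo 3/7 luminescence after 20 min. Normalized to DMSO and 100 uM tamoxifen; AC50 from Hill fits.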

[17] = Cellular Toxicity (caspase-3) Renal Proximal Tubule (AID 667); conditions: Potency: caspase-3 activation;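 also: cells exposed to compound for 16 hours at 37 °C before detection; 0% = DMSO basal and 100% = 10 µM staurosporine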
Procedure, shortened: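 Primary rat proximal tubule cells, 1000/well, 5 h plating at 37 °C, then compound 16 h at 37 °C. Caspase-Glo 3/7 reagent, 1 h RT, luminescence. Normalized to DMSO (basal) and 10 uM staurosporine (100%); Hill-fit AC50.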

[18] = biological target: Cytochrome P450 3A4 (Homo sapiens) (UniProt P08684); test: qHTS Assay for Inhibitors and Substrates of Cytochrome P450 3A4 (AID 884); also: % is scaled to controls: 0 for no effect and ±100 for the full control effect; nearly all actives have a fitted effect of over 50% in size
Procedure, shortened: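 20 nM human CYP3A4 with 25 uM Luciferin-PPXE (at KM) in 200 mM KPO4, preincubated 10 min with compound; NADPH regeneration started a 60 min RT reaction. Luciferin detected by luminescence, normalized to 57 uM ketoconazole as full inhibition.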

[19] = Cell Viability - LYMP2-001 (AID 921);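 also: 0% = DMSO only and full inhibition = tetraoctylammonium bromide control wells; nearly all actives have a fitted effect of over 70% in size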
Procedure, shortened: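 Human lymphoblastoid cells (Coriell), 2500 per well, were preincubated 5 hr at 37 C, then exposed to compounds in complete medium for 24 hr at 37 C. Cellular ATP was read by CellTiter-Glo luminescence; AC50 from Hill fits of concentration-response data.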

[20] = biological target: Cytochrome P450 3A4 (Homo sapiens) (UniProt P08684); test: qHTS Assay for Activators of Cytochrome P450 3A4 (AID 885); also: nearly all actives have a fitted effect of over 65% in size
Procedure, shortened: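 Quantitative HTS format: compounds preincubated with 20nM human CYP3A4 and Luciferin-PPXE substrate at KM, reaction started by NADPH regeneration, stopped after 60 min, luciferase luminescence read 20 min later.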

Cytochrome P450 3A4 (Homo sapiens), sequence (P08684 whole entry, looked up): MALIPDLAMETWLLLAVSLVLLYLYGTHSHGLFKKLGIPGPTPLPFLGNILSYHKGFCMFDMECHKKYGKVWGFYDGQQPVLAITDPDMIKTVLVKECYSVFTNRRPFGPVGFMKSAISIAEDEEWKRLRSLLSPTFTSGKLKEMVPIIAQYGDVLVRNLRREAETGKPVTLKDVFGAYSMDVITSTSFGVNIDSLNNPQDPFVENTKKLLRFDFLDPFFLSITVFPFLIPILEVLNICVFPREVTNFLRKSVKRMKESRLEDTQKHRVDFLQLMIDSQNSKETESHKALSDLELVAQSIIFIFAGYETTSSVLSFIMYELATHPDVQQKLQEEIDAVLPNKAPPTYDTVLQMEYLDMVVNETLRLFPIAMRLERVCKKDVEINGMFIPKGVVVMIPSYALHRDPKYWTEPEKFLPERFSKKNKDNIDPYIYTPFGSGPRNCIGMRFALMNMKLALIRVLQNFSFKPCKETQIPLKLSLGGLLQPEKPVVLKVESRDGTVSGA

BrC/C=C/CBr
inactive: Potency [1] | Potency [2] | Potency [3] | Potency [4] | Potency [5] | caspase-3 activation [6] 1.67% | outcome [7] | outcome [8] | outcome [9] | outcome [10] | caspase-3 activation [11] -0.978% | outcome [12] | caspase-3 activation [13] 0.954% | caspase-3 activation [14] 2.1% | outcome [15] | outcome [16] | Potency [17] | Potency [18] | Potency [19]

NC(=O)c1ccccc1[N+](=O)[O-]
inactive: Potency [1] | Potency [2] | Potency [3] | Potency [4] | Potency [5] | caspase-3 activation [6] -0.0168% | outcome [7] | outcome [8] | outcome [9] | outcome [10] | caspase-3 activation [11] -0.625% | outcome [12] | caspase-3 activation [13] 0.0974% | caspase-3 activation [14] 0.369% | outcome [15] | outcome [16] | Potency [17] | Potency [18] | Potency [19]

Cc1ccc2ncccc2c1
inactive: Potency [1] | Potency [2] | Potency [3] | Potency [4] | Potency [5] | caspase-3 activation [6] 0.555% | outcome [7] | outcome [8] | outcome [9] | outcome [10] | caspase-3 activation [11] 0.979% | outcome [12] | caspase-3 activation [13] 0.47% | caspase-3 activation [14] 0.475% | outcome [15] | outcome [16] | Potency [17] | Potency [18] | Potency [19]

CCCC(C)CO (centres undefined)
inactive: Potency [1] | Potency [2] | Potency [3] | Potency [4] | Potency [5] | caspase-3 activation [6] 0.921% | outcome [7] | outcome [8] | outcome [9] | outcome [10] | caspase-3 activation [11] 0.885% | outcome [12] | caspase-3 activation [13] 1.09% | caspase-3 activation [14] 1.12% | outcome [15] | outcome [16] | Potency [17] | Potency [18] | Potency [19]

S=C([S-])NCCNC(=S)[S-].[Zn+2]
inactive: Potency [1] | Potency [2] | Potency [3] | Potency [4] | Potency [5] | caspase-3 activation [6] 5.46% | outcome [7] | outcome [8] | outcome [9] | outcome [10] | caspase-3 activation [11] -0.549% | outcome [12] | caspase-3 activation [13] -1.93% | caspase-3 activation [14] 3% | outcome [15] | outcome [16] | Potency [17] | outcome [20] | Potency [19]

N#CC1(O)CCCCC1
inactive: Potency [1] | Potency [2] | Potency [3] | Potency [4] | Potency [5] | caspase-3 activation [6] 1.9% | outcome [7] | outcome [8] | outcome [9] | outcome [10] | caspase-3 activation [11] 0.158% | outcome [12] | caspase-3 activation [13] -0.143% | caspase-3 activation [14] 1.67% | outcome [15] | outcome [16] | Potency [17] | Potency [18] | Potency [19]
